PubChem BioAssay (NCATS)
Records with an inconclusive call do not appear. Values without a mark were called inactive. Active and inactive are the calls of the source. The call rests on the fitted dose curve; in most records, active means well fitted cell-killing curve with a large enough effect; inconclusive means small, poorly fitted or top-dose-only effect, or effect the other way; inactive means no such curve, though single readings can be large or run the other way.

experiment: Viability qHTS for spleen associated tyrosine kinase inhibitor (SYKi) naive MV4-11 cells (AID 1963823); conditions: MV4-11 AML viability, CellTiter-Glo luminescence, 72 h; series mostly up to 45 µM; further: nearly all actives have a fitted effect of over 40% in size
Method in brief: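 Cells: MV4-11, SYK inhibitor naive, 500 per well. Treatment: library compounds, 72 hr, 37 C, 5% CO2. Read-out: CellTiter-Glo luminescence after 10 min RT.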
Potency means the concentration at half of the fitted maximal effect.

Compound	Potency	viability (% of control)
CC(C)(C)CC(C)(C)c1ccc(O)c(-n2nc3ccccc3n2)c1	inactive	–
C[C@H]1[C@H](C)CC[C@]2(C(=O)O)CC[C@]3(C)C(=CC[C@@H]4[C@@]5(C)CC[C@H](O)C(C)(C)[C@@H]5CC[C@]43C)[C@H]12	23500 nM (active)	–
O=C(/C=C/c1ccc(/C=C/C(=O)Nc2ccc(C3=NCCN3)cc2)cc1)Nc1ccc(C2=NCCN2)cc1	–	73.8% [at 4.97 µM]
CC(C)Cc1ccc([C@@H](C)C(=O)NS(C)(=O)=O)cc1	inactive	–
Cn1cc(-c2cc(Oc3cc(F)c(NC(=O)C4(C(=O)Nc5ccccc5)CC4)cc3F)ccn2)cn1	103 nM (active)	–
CCN(c1cc(C#CCN2CCOCC2)cc(C(=O)NCc2c(C)cc(C)[nH]c2=O)c1C)C1CCC(N(C)CCOC)CC1 (stereo unspecified)	inactive	–
C=CC(=O)Nc1cccc(Oc2nc(Nc3ccc(N4CCN(C)CC4)cc3)nc3ccsc23)c1	2630 nM (active)	–
CNCCn1c(=O)c2cc(OC)c(OC)cc2c2cnc3cc4c(cc3c21)OCO4	15.2 nM (active)	–
COc1cc([C@@H]2c3cc4c(cc3[C@@H](O[C@@H]3O[C@@H]5CO[C@@H](c6cccs6)O[C@H]5[C@H](O)[C@H]3O)[C@H]3COC(=O)[C@H]23)OCO4)cc(OC)c1O	74.2 nM (active)	–
Cc1c(NC(=O)c2cc(C(N)=O)nc3cc(F)ccc23)c(C(F)(F)F)nn1Cc1ccc(C(C)(C)C)cc1	20900 nM (active)	–
C[C@]12CCC(=O)C=C1CC[C@@H]1[C@@H]2[C@@H](O)C[C@@]2(C)[C@H]1CC[C@]2(O)C(=O)COC(=O)CCC(=O)O	inactive	–
Cc1cnc(NC(=O)c2cc(Oc3cnc(C(=O)N(C)C)nc3)c3cc(C)oc3c2)cn1	inactive	–
CN1CCN(C(=O)c2ccc(-c3ccc4c(C=O)c(O)ccc4c3)s2)CC1	16600 nM (active)	–
C=C1C[C@@]2(O)O[C@@]3(C[C@H]2C(C)C)[C@@H](C)CC[C@@H]13	inactive	–
CC(C)(C)C1CCC(CC2=C(O)c3ccccc3C(=O)C2=O)CC1 (stereo unspecified)	inactive	–
CN1C(CCl)Nc2cc(Cl)c(S(N)(=O)=O)cc2S1(=O)=O (stereo unspecified)	inactive	–
CCCCOC(=O)NS(=O)(=O)c1sc(CC(C)C)cc1-c1ccc(Cn2ccnc2)cc1	14800 nM (active)	–
OCC(CO)N[C@H]1C[C@](O)(CO)[C@@H](O)[C@H](O)[C@H]1O	inactive	–
Cc1c(F)ccc(C(=O)Nc2cc([N+](=O)[O-])ccc2N2CCN(C)CC2)c1Cl	1320 nM (active)	–
O=C(NCCCNC(=O)c1ccc[nH]c1=O)c1cc(-c2ccccc2)on1	4680 nM (active)	–
COc1c(Nc2ncc(Cl)c(N[C@H]3[C@H](C(N)=O)[C@@H]4C=C[C@@H]3C4)n2)ccc2c1CCC(N1CCOCC1)CC2 (stereo partly specified)	130 nM (active)	–
O=C(NCc1cccc(O)c1)Nc1nc(-c2ccncc2)cs1	10300 nM (active)	–
N#Cc1cc2cc(CN3CCC(Nc4ncnc5sc(CC(F)(F)F)cc45)CC3)c(O)cc2n1Cc1cn[nH]c1	742 nM (active)	–
CS(=O)(=O)N1CCC(NC(=O)c2[nH]ncc2NC(=O)c2c(Cl)cccc2Cl)CC1	934 nM (active)	–
Cc1cnc(NS(=O)(=O)c2ccc(N)cc2)nc1	inactive	–
CN(C)C(N)=NC(=N)N	inactive	–
